Structures are written as SMILES. A number with no mark means an inactive call. Active and inactive are the calls of the source. How the calls were made is not given here.

Among the data in PubChem BioAssay are inhibition and growth inhibition values, retold here.

For one experiment, the target named is L-lactate dehydrogenase (Plasmodium falciparum (isolate CDC / Honduras)) (UniProt Q27743). As to the kind of experiment: PfLDH activity inhibition – cell lysate, 3D7 strain, counter-screen for P. falciparum growth inhibition project (AID 2304).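 Further: 0% = vehicle and 100% = reference inhibitor.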 To be noted: P. falciparum 3D7 crude extract, LDH APAD/NBT absorbance; at 2 µM; stronger effect = higher value. (In general: The purpose of a counterscreen is to sort out artefacts and off-target activity.)
Sequence of L-lactate dehydrogenase (Plasmodium falciparum (isolate CDC / Honduras)) (Q27743 whole entry, looked up): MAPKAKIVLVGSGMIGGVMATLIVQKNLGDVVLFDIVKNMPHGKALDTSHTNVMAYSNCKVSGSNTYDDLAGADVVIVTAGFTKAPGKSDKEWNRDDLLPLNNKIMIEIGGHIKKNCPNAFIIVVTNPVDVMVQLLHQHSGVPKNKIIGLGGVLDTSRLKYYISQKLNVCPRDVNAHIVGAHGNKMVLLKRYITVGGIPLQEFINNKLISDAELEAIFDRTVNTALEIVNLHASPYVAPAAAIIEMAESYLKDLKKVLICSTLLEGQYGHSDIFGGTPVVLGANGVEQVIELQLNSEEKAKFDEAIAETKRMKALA
A word on the inhibition: it is the relative decrease from the control value, in per cent. With `COc1ccc(C2=CCN(c3ccc(Cl)c(Cl)c3)C2=O)cc1OCCN1CCCCC1`, the inhibition is -2%.
Take `CCCCCN1CCCC1CNS(=O)(=O)c1ccc(C(=O)Nc2ccc(C(F)(F)F)cc2)cc1` (stereo not given): the inhibition was -2%.
The same measure, in the same setting: the value for `Cc1nc2ccccc2c(=O)n1N=Cc1ccccc1[N+](=O)[O-]` was 3%; that for `Cc1cc(NN=Cc2ccccc2)c2cc(C(F)(F)F)ccc2n1` was -6%.
On the same count and under the same terms, with `Cc1cc(Cl)c(S(=O)(=O)NC2CCCC2)cc1OCC(=O)NC1CCCCC1` the figure was -6%; with `O=C(Nc1ccc2c(c1)CCC2)c1cccc(N2CCN(c3ccncc3)CC2)c1`, -2%.
With `O=C(Nc1ccc(-c2cccc(-c3nc4ccc(C(F)(F)F)cc4[nH]3)c2)cc1)c1ccncc1`, the inhibition is -4%.
The same measure, in the same setting: with `COc1ccc(-c2c(-c3ccc(OCc4ccccc4)cc3O)n[nH]c2C(F)(F)F)cc1` the figure was 2%; with `CCCCCN1CCCN(Cc2cccc(NC(=O)c3ccc(Cl)c(Cl)c3)c2)CC1`, 0%.
Consider `Cc1cccc(C)c1C1CCN(C2CCC(NC(=O)/C=C/c3ccccc3)CC2)CC1` (stereo not given), for which the inhibition is -1%.

Tested on in a further experiment: not listed separately
Nature of the experiment: inhibition of 3D7 malaria parasite growth – strain 3D7 (AID 2306).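 Further: 0% = DMSO wells and 100% = chloroquine plus artemisinin control wells.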 To be noted: P. falciparum 3D7 erythrocytic growth, LDH absorbance, 72 h; at 2 µM; stronger effect = higher value.
As to `CC1(CCCCN2CCC(Oc3ccc(F)cc3F)CC2)C(=O)Nc2ccccc21` (stereo not given), the growth inhibition was 99% (active).
Still for that read-out and setting: the value for `c1cc(CNC2CCCC2)cc(-c2ccc(CNc3ccc4ncccc4c3)cc2)c1` was 98% (active); that for `O=S(=O)(c1cc2ccccc2s1)N(CCC(O)(C(F)(F)F)C(F)(F)F)Cc1cccc(O)c1` was 100% (active).
For the compound `CCC(C)CN1CCN(c2ccc(NC(=O)c3cccs3)cc2)CC1C` (stereo not given), the growth inhibition is 94% (active).
On the same count and under the same terms, with `COc1ccc(Nc2nccc(N3CCC(NC(=O)C(C)c4ccc(Cl)cc4)C3)n2)cc1` (stereo not given) the figure was 85% (active); with `O=C(/C=C/c1ccc(Cl)c(Cl)c1)NCCCCN1CCC(c2c[nH]c3ccccc23)CC1`, 91% (active).
Still for that read-out and setting: the value for `N#Cc1cccc(NC(=O)Nc2ccc(-c3ccc(-c4nc5ccc(C(F)(F)F)cc5[nH]4)cc3)cc2)c1` was 102% (active); that for `CCOc1ccc(-c2nonc2NC(=O)c2ccc(OC(C)C)cc2)cc1OCC` was 100% (active).
Turning to `COc1ccccc1NC(=O)OC(COc1ccc(N)cc1)CN1CC=C(c2ccccc2)CC1` (stereo not given), the growth inhibition was 90% (active).
The same measure, in the same setting: the value for `CCCCN1C(=O)C(c2ccccc2)(c2ccccc2)N=C1N` was 87% (active); that for `O=C(Nc1ccc(OC2CCN(Cc3ccc(F)cc3)C2)c(Cl)c1)c1ccc(F)cc1` (stereo not given) was 96% (active).
As for `COc1cccc(Nc2c(C(N)=O)cnc3ccc(-c4ccc(S(C)=O)cc4)cc23)c1` (stereo not given), the growth inhibition is 96% (active).
Still for that read-out and setting: the value for `CN(Cc1ccccc1)C1CCCN(c2cc(NC(=O)c3cccs3)ccn2)C1` (stereo not given) was 88% (active).
The same measure, in the same setting: the value for `C[C@H](Cc1ccc(S(=O)(=O)c2ccc(C[C@@H](C)NC[C@H](O)c3cccc(Cl)c3)cc2)cc1)NC[C@H](O)c1cccc(Cl)c1` was 99% (active).
Consider `O=C(Nc1ccc(-c2ccccc2)s1)N[C@H]1CCN(Cc2ccc(OCCCN3CCCCC3)cc2)C1`, for which the growth inhibition is 102% (active).
Turning to `COc1cc(Nc2nc(N)c3cc(OC)c(OC)cc3n2)cc(OC)c1`, the growth inhibition is 101% (active).
On the same count and under the same terms, the value for `O=c1cc(NCCCNCc2ccc(C(F)(F)F)s2)[nH]c2ccccc12` was 99% (active); that for `Cc1cc(NC(=O)c2sc3ccccc3c2O)no1` was 96% (active); that for `Nc1nccc2ccc(-c3ccsc3)cc12` was 100% (active).
Same read-out and setting: with `COc1cc2nc(NCCC(C)C)n3nc(-c4ccccc4)nc3c2cc1OC` the figure was 94% (active); with `COc1ccc2nccc([C@@H](O)CN3CCC(NCc4cc5c(F)ccc(F)c5[nH]4)CC3)c2c1`, 100% (active).
As for `CCCN(CC)CCOC(=O)c1ccccc1`, the growth inhibition is 99% (active).
For `C[C@H](Nc1nc(C(Oc2ccccc2)c2ccccc2)nc2[nH]ncc12)c1ccccc1` (stereo not given in full), the growth inhibition is 100% (active).
Same read-out and setting: with `Cc1ccc(O)cc1C[C@@H]1C(=O)CC[C@@]2(C)[C@H]1CC[C@]2(C)O` the figure was 96% (active); with `Cc1ccc2c(NN=Cc3ccc(Cl)cc3)cc(C)nc2c1`, 100% (active).
Same read-out and setting: with `COC(=O)c1cccc(CNCc2cccc(-c3ccc(-c4nc5ccccc5[nH]4)cc3)c2)c1` the figure was 99% (active); with `COc1cc2nc(Nc3ccc(C)cc3)nc(Nc3ccc(C)cc3)c2cc1OC`, 101% (active); with `Cc1cc(NCc2ccccc2)nc2cc(O)ccc12`, 98% (active).
Still for that read-out and setting: the value for `Cn1cccc1C(=O)C(=O)Nc1cccc(-c2ccc(-c3nc4ccc(C(F)(F)F)cc4[nH]3)cc2)c1` was 94% (active).
Take `O=C(N[C@@H](Cc1ccccc1)[C@H](O)CNC1CCCCC1)c1cc(C2CCCC2)cc(N2CCCC2=O)c1`: the growth inhibition is 100% (active).
